High-throughput results (PubChem BioAssay)
Coupling enz = inhibits coupling enzyme system, counter-screen for aldolase hits; activity change, negative = inhibition, % at 58.2 µM, hits read low; 290,000 compounds, 0.67% hits; coupling enzyme system counterscreen, AmpLite Red fluorescence; AID 2472; in the data active = activity change below about -30%
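Fluorescence at 525 nm excitation and 598 nm emission measured inhibition of the coupled detection system without aldolase. Compounds (at 57.5 uM final) were preincubated 10 min at room temperature with coupling enzyme reagent before a 20 min substrate/AmpLite Red step.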
Tau fluor counter = counter-screen for tau fibril formation inhibitors. tau K18 P301L Alexa594 fluorescence, heparin fibrillization. Potency, µM (top dose mostly 57.7 µM), for inactives: at the highest dose activity change, negative = decrease. 280,000 compounds, 0.93% hits. AID 1463; also: potency is read from the fitted curve at half-maximal effect; nearly all actives have a fitted effect of over 55% in size
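Human K18 P301L tau (15 uM unlabeled plus 0.24 uM Alexa 594-labeled, final) in 100 mM sodium acetate pH 7 was mixed with compound and 20 uM heparin and incubated 6 hr at 37 C.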
Tau FP inhib = tau fibrillization inhibition (FP); 280,000 compounds, 0.39% hits; Potency, µM (highest dose often 57.7 µM), without a hit: top-dose activity, negative = inhibition, most hits filed as inhibitors; P10636; K18 P301L tau heparin fibrillization, Alexa594 FP, 6 h; also: potency is read from the fitted curve at half-maximal effect; nearly all actives have a fitted effect of over 55% in size
Target sequence (P10636 561-689 P618L limits assumed): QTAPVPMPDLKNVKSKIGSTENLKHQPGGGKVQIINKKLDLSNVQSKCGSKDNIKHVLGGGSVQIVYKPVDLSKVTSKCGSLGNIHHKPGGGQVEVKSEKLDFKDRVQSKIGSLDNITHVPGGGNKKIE
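Human tau K18 […] P301L fragment, 15 uM unlabeled plus 0.24 uM Alexa 594-labeled tau (final), with compound and 20 uM heparin in 100 mM sodium acetate pH 7; 6 hr at 37 C, then Alexa 594 FP read.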
Tau ThT inhib = inhibitors of human tau fibril formation, thioflavin T binding; P10636; recombinant tau K18 P301L (four-repeat tau fragment), heparin-induced fibrillization, ThT fluorescence; Potency, µM (series often up to 57.4 µM), for inactives: at the highest dose activity, negative = inhibition, most hits filed as inhibitors; 270,000 compounds, 2.1% hits; AID 1460; also: potency is read from the fitted curve at half-maximal effect; nearly all actives have a fitted effect of over 55% in size
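Heparin-induced (20 uM) aggregation of recombinant human K18 P301L tau, 15 uM unlabeled with 0.24 uM labeled, pH 7 acetate buffer, 6 hr at 37 C with compound. Fibrils quantified by 30 uM ThT fluorescence after 1 hr ambient incubation.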
G9a block = G9a (human) methyltransferase inhibition | Q96KQ7 | G9a H3K9 monomethylation, AlphaScreen, 2 h | Potency, µM (series often up to 102 µM), for inactives: at the highest dose activity, negative = inhibition, actives largely listed as inhibitors | 350,000 compounds, 8.8% hits | AID 504332; also: potency is read from the fitted curve at half-maximal effect; nearly all actives have a fitted effect of over 75% in size
Target sequence (Q96KQ7 913-1193 limits assumed): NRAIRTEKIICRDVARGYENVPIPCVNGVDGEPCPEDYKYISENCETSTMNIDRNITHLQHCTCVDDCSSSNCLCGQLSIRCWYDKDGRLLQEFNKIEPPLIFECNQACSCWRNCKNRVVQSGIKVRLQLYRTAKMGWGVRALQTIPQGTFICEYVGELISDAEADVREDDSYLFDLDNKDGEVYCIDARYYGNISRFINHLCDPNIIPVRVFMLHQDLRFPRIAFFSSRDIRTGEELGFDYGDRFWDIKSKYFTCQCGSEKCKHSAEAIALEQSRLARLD
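Compounds were preincubated with 20 nM G9a for 15 min, after which biotinylated H3K9 peptide (500 nM) and SAM (20 uM) started a 2 h room-temperature reaction. Monomethylated product was quantified by antibody-based AlphaScreen chemiluminescence.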
Sfp inh = inhibitors of Bacillus subtilis Sfp phosphopantetheinyl transferase; 310,000 compounds, 3.5% hits; Q9F4F7; AID 1490; Potency, µM, inactives show largest response in the series, negative = inhibition, actives largely listed as inhibitors; Biochemical Sfp PPTase activity, qHTS;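 also: the enzyme is Sfp with the accession as filed and its product quenches rhodamine fluorescence; potency is read from the fitted curve at half-maximal effect; 0% = enzyme reaction without inhibitor and -100% = no enzyme wells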
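After 15 min at room temperature with compound, 15 nM Sfp received 5 uM rhodamine-CoA plus 12.5 uM BHQ-2-ybbR (50 mM Hepes pH 7.6, 10 mM MgCl2). Rate came from the fluorescence difference over 30 min, ex 525/em 598 nm.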
An asterisk follows results filed as active; ? = inconclusive; . = not tested or not shown; ! = a repeat was not active; [ ] = remark or other dose. Shown are actives, neighbours in structure and some others; about 11% of the full set was active somewhere. Unless noted, calls follow the shape of the dose curve; as a rule, active = well fitted curve in the direction sought with a large enough effect; inconclusive = small, poorly fitted or top-dose-only effect, or another doubt; inactive = no such curve, though single readings can be large; an effect the other way counts as inactive or inconclusive. Unless noted, % is scaled to controls: 0 for no effect and ±100 for the full control effect.

SMILES | Coupling enz | Tau fluor counter | Tau FP inhib | Tau ThT inhib | G9a block | Sfp inh
COc1ccc(CNC(=O)C(c2ccccc2F)N(C(=O)c2csnn2)C2CC2)cc1 (centres undefined) | 1 | . | . | . | 10% | 6%
Cc1csc(NC(=O)c2sc3nc(-c4cccs4)ccc3c2N)n1 | -5 | ? | 13% | 7.9µM* | ? | -1%
CCN(c1cccc(C)c1)S(=O)(=O)c1ccc(N2CCCCS2(=O)=O)cc1 | . | -12% | 8% | -8% | -5%[59 µM] | .
Cc1ccccc1N/N=C/c1c(C)nc2ccccn12 | -1 | . | . | . | 35µM* | -7%
O=C(O)CN1C(=O)/C(=C2\C(=O)N(Cc3ccccc3Cl)c3ccccc32)SC1=S | 4 | . | . | . | 14µM* | -5%
O=C(NCc1cccc(Br)c1)C1CCCCN1S(=O)(=O)c1ccc(F)cc1 (centres undefined) | . | -17% | -9% | -1% | -6%[59 µM] | .
O=C(OCC(=O)N1c2ccccc2Sc2ccccc21)C1CC(=O)N(Cc2ccco2)C1 (centres undefined) | 4 | -6% | -7% | ? | 50µM* | -24%
Cc1occc1C(=O)NCCc1ccc(Cl)cc1 | 1 | -8% | 7% | -15% | 79µM* | -23%
CCNC(=S)N(Cc1cccs1)Cc1cc2cc(OCC)ccc2[nH]c1=O | 1 | -13% | 1% | -5% | 22%[59 µM] | -12%
Cc1ccc(/C=C2/CNC/C(=C\c3ccc(C)cc3)C2=O)cc1 | 1 | . | . | . | . | -5%
O=[N+]([O-])c1ccccc1/C=N\N1CCN(Cc2ccccc2Cl)CC1 | -1 | . | . | . | . | -18%
O=C(Nc1cccc(S(=O)(=O)NC2=NCCCCC2)c1)c1cc(-c2ccco2)nc2ccccc12 | -1 | -28% | -17% | ? | ? | 5µM*
Cc1ccc(Cl)cc1NC(=O)Cn1c(=O)n(CCC(=O)NCc2ccc3c(c2)OCO3)c(=O)c2sccc21 | . | -3% | ? | 5% | ? | .
S=C1NC2=C(CCCC2=C2SCCCS2)C(c2ccccc2)N1 (centres undefined) | 1 | -7% | 1% | -14% | 0.79µM* | -12%
CCOC(=O)c1c(C)[nH]c(C)c1S(=O)(=O)NCC(=O)Nc1cccc(C#N)c1 | . | -15% | -17% | -7% | 2%[59 µM] | .
Cc1cc(C(=O)NCc2cccs2)ccc1[N+](=O)[O-] | -1 | -11% | -8% | -9% | 15%[59 µM] | 4%
O=C(CSc1ncnc2scc(-c3ccc(Cl)cc3)c12)NCc1ccc2c(c1)OCO2 | -33* | -10% | 6% | -3% | 17%[59 µM] | 7%
O=C1/C(=C\c2ccco2)SC(=S)N1c1ccccc1 | -6 | ? | ? | 25µM* | 50µM* | ?
O=c1c2ccccc2[nH]c(=S)n1CCN1CCCC1 | 0 | -14% | -7% | -6% | 18µM* | 3%
Cc1c(Cl)c([N+](=O)[O-])nn1CC(=O)NC(C)C1CC2CCC1C2 (centres undefined) | 0 | -20% | -5% | -8% | -11% | 11%
Cc1ccc(S(=O)(=O)c2nc(-c3ccccc3F)oc2N2CC(C)OC(C)C2)cc1 (centres undefined) | -2 | . | . | . | 40µM* | ?
COc1ccc(CCN=C(N)NS(=O)(=O)c2ccc(C)c(C)c2)cc1 | 4 | -17% | -3% | -9% | 12% | 15%
CC1(C)CC(=O)c2cc(-c3nc(-c4ccc(Cl)cc4)cs3)c(=O)[nH]c2C1 | . | -17% | -3% | -9% | 14µM* | .
COC(=O)c1c(NC(=O)c2ccccc2)sc(C(N)=O)c1C | 1 | -7% | -1% | -10% | 1% | 11%
CC(C)Oc1ccc(CNC(=O)CCCN2C(=O)c3cccnc3Oc3ccc(Cl)cc32)cc1 | . | -9% | 0% | -3% | -7%[59 µM] | .
SMILES | Coupling enz | Tau fluor counter | Tau FP inhib | Tau ThT inhib | G9a block | Sfp inh
CCOc1ccc2cc(S(=O)(=O)n3ccnc3C)ccc2c1 | 0 | 0% | 0% | -13% | ? | 40µM*
COc1ccc(F)cc1S(=O)(=O)NCCc1sc2nc(-c3ccc(F)cc3)nn2c1C | . | ? | -10% | -3% | -2%[59 µM] | .
CCCCC(O)(c1ccc(CC)cc1)C(CN1CCOCC1)c1ccccc1 (centres undefined) | 0 | . | . | . | ? | -21%
N=C(N)c1ccc(N)cc1 | . | -4% | 2% | 8% | 1µM*! | .
CCSC1=NSC2=NC(=O)/C(=C\c3coc4ccccc4c3=O)C(=N)N12 | 1 | ? | -4% | 25µM* | ? | -15%
Cc1ccc(CNc2ncnc3ccc(-c4c(C)noc4C)cc23)o1 | 0 | . | . | . | . | -13%
CC/C(O)=C(\C#N)c1nnc2n1CCCCC2 | . | -1% | 2% | -3% | 2%[0.501 µM] | 89µM*
COc1ccc(OC)c(N=C(N)N=C(N)N)c1 | 2 | 7% | -3% | 7% | 15%[12.7 µM] | 25%
Cc1c(Cl)cccc1NC(=O)C(=O)NCC(c1cccnc1)N1CCN(c2ccccc2)CC1 (centres undefined) | . | -2% | -7% | 11% | 5%[59 µM] | .
Cc1ccc(O)c(C(=O)c2cc(C(=O)NCCc3ccccc3)c(=O)n(CCc3ccccc3)c2)c1 | 0 | -15% | 10% | -12% | -18%[59 µM] | 13%
COCCCn1c(SCC(=O)Nc2oc(C)c3c(C)n[nH]c(=O)c23)nc2ccccc2c1=O | . | . | . | . | 50µM* | .
COc1cccc(NC(=O)CSc2nnc(Cc3cccn3C)n2-c2ccc(F)cc2)c1 | 0 | -2% | -1% | -3% | ? | -15%
CNc1ccc(/C=C/C(=O)c2ccc(C)cc2)cc1[N+](=O)[O-] | 0 | -23% | 2% | 3.2µM* | ? | 1%
COc1cc2[nH]c3c(=O)n(N)c(=O)[nH]c3c2cc1OC | -3 | . | . | . | -5% | -6%
COc1ccc(N2CCN(c3nc4c(C)cccn4c(=O)c3/C=C(\C#N)C(N)=O)CC2)cc1 | -1 | . | . | . | 32µM* | -16%
Cc1cc(=O)[nH]c(-n2[nH]c(C)cc2=O)n1 | -2 | -6% | -8% | -12% | -40%[0.0925 µM] | 22µM*
Cc1cc(C)nc(SCc2ccc(C(=O)N/N=C/c3ccco3)cc2)n1 | -1 | -9% | -1% | ? | 40µM* | ?
CC(C)Cn1c(-c2ccco2)nc2c(c(=O)c3ccccc3n2C)c1=O | 4 | 3% | -6% | -15% | ? | -72%
CCOC(=O)c1cc2c(ccn2-c2ccc(F)cc2)n1CC(=O)N1CCN(C(=O)c2ccco2)CC1 | 1 | -8% | -5% | -12% | -2% | 7%
O=C(Cn1c(SCc2ccccc2F)nc2cccnc21)Nc1ccc(F)c(Cl)c1 | . | ? | ? | -2% | ? | .
COc1ccccc1-c1cncnc1NCc1cccnc1 | 5 | -5% | 2% | -5% | . | ?
